Data as given in PubChem BioAssay (NCI).
About 83,000 compounds went through this panel and 20% of them were active in at least one assay; those are over-represented in the sample as a whole.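 Values shown are percent growth following 48 h exposure of cells in 96-well plates to a single concentration of compound; below 10 was considered active.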 Calls of active or inactive are those of the source.

system: SNB-19 CNS; test: NCI-60 one-dose screen, 48 h (100 = growth as untreated, 0 = no growth, -100 = all killed); conditions: 10 µM unless noted
Protocol: Growth inhibition of the SNB-19 human tumor cell line is measured as a screen for anti-cancer activity. Cells are grown in 96 well plates and exposed to the test compound for 48 hours. Compounds are tested at a single concentration, which is 10^-5 M for most compounds. The reported endpoint is percent growth (GI% or GIPRCNT), where numbers from 0 - 100% represent growth inhibition, and numbers from -100% - 0 represent cell death. For example, a value of 40 represents 60% growth inhibition. A value of 0 means no net growth occurred over the course of the experiment. A value of -40 indicates 40% of cells at the beginning of the experiment died by the end of the experiment. A value of -100 means all cells are dead at the end of the experiment.
NCI-60 Human Tumor Cell Lines Screen was performed using the standard one-dose NCI protocol, which is described in more detail at https://dtp.cancer.gov/discovery_development/nci-60/default.htm.
Compounds with GIPRCNT values below 10 were considered active. Activity score was based on GIPRCNT using the following formula: […]
Score is 0 for GIPRCNT values of 100 or above, 50 for GIPRCNT values of 0, and 100 for GIPRCNT values of -100.

| Structure (SMILES) | growth |
| --- | --- |
| COc1cc2nc(NC3CCC3)nc(NC3CCN(C(C)C)CC3)c2cc1OC | 91% (inactive) |
| COc1c2ccoc2c(/C=C/C=O)c2oc(-c3ccccc3)cc(=O)c12 | 87.1% (inactive) |
| COc1cc2cc3c(=O)n4c(cc5cc(OC)ncc54)c(=O)n3c2cn1 | 105% (inactive) |
| NC1(N2SC(S)=C3CCCC=C32)CCCCC1 | 96.9% (inactive) |
| Cn1c(/C=C(\C#N)c2ccccc2)nc2c(N3CCOCC3)nc(Cl)nc21 | 56.9% (inactive) |
| CC[C@]1(O)C[C@@H]2CN(CCc3c([nH]c4ccccc34)[C@@](C(=O)OC)(c3cc4c(cc3OC)N(C)[C@H]3[C@@](O)(C(=O)OC)[C@H](OC(C)=O)[C@]5(CC)C=CCN6CC[C@]43[C@@H]65)C2)C1 | 29.8% (inactive) |
| O=S(=O)(c1ccccc1)n1cc2c(c1-c1ccccc1)CCc1sc(Nc3ccccc3)nc1-2 | 95.2% (inactive) |
| O=C(O)c1cn(C2CC2)c2cc(N3CCN(C(=O)C[n+]4ccccc4)CC3)c(F)cc2c1=O | 99.4% (inactive) |
| Clc1ccc(Nc2nnc(-c3ccc4c(c3)OCO4)o2)cc1 | 99% (inactive) |
| CN(C)CCNc1cc(-c2ccccc2)nc2ccccc12 | 54.2% (inactive) |
| O=C(Nc1ncc(Cc2cccc(C(F)(F)F)c2)s1)C1COc2ccccc2O1 (stereo not given) | 89.9% (inactive) |
| O=NN(Cc1cccnc1)C(=O)NC1CCCCC1 | 102% (inactive) |
| O=C(NC(=S)Nc1cccc(NC(=S)NC(=O)c2ccccc2)c1)c1ccccc1 | 50.9% (inactive) |
| NCCOc1ncccc1/C=C1\c2ccccc2-c2ccc(F)cc21 | 16% (inactive) |
| Cc1cc(Nc2ccc(OCc3ccccc3)cc2)nc2cc(O)ccc12 | 70.5% (inactive) |
| COc1ccccc1N1C(=N)S/C(=C\c2ccc(OCc3ccccc3F)cc2)C1=O | 90.9% (inactive) |
| COc1cc(/C=C/C(=O)N2c3ccccc3CC2C)c(OC)c2c1OCO2 (stereo not given) | 96.2% (inactive) |
| O=C(NC1CCCCC1)C(c1cccs1)N(CCc1ccccc1)C(=O)c1ccco1 (stereo not given) | 96.4% (inactive) |
| COc1ccc(-c2nnc(COc3ccc(C(=O)/C=C/c4ccco4)cc3)o2)cc1 | 78.1% (inactive) |
| FC(F)(F)c1cccc(Nc2nc3ccccc3nc2Nc2cccc(C(F)(F)F)c2)c1 | 7.81% (active) |

| Structure (SMILES) | growth |
| --- | --- |
| COC(=O)c1c2c(c(C)[n+]([O-])c1C)C(=O)C(NCc1ccc(F)c(F)c1)=CC2=O | 8.33% (active) |
| CCOC(=O)c1sc(-c2ccc(OS(=O)(=O)c3cccs3)c(C=O)c2)nc1C | 5.38% (active) |
| COc1cccc(/C=C/C(=O)c2c(C)nc3ccccc3c2/C=C/c2ccccc2)c1OC | 36.3% (inactive) |
| O=C(Cc1ccccc1)NC(c1ccc(Cl)cc1)c1c(O)ccc2ccccc12 (stereo not given) | 20.8% (inactive) |
| COc1ccc(-c2cn[nH]c2-c2ccc(OC)c(O)c2)cc1 | 76.5% (inactive) |
| CC[C@@H](C)[C@H](NC(=O)Cn1cc(CNC(=O)[C@@H](NC(=O)OCc2ccccc2)C(C)C)nn1)C(=O)O | 106% (inactive) |
| CCCc1c(C)c2sc(=O)[nH]c2[nH]c1=O | 101% (inactive) |
| O=C(NN1C(=O)CSC1c1ccc(Cl)cc1)c1[nH]c2ccc(F)cc2c1-c1ccccc1 (stereo not given) | 64.2% (inactive) |
| CCCCCCc1cc2cc(-c3csc(/C=C/c4ccccc4)n3)c(=O)oc2cc1O | 55.3% (inactive) |
| COc1ccc(C2Nc3nc(OC)n(C)c(=O)c3N=C3c4ccccc4C(=O)C32)cc1 (stereo not given) | 91.8% (inactive) |
| CN(O)c1nc(N(C)O)nc(N2CCOCC2)n1 | 32.8% (inactive) |
| Clc1ncccc1Nc1ccc2nnc(-c3ccncc3)n2n1 | 102% (inactive) |
| CCn1c(SCC(=O)Nc2cc(C(F)(F)F)ccc2Cl)nc2ccccc2c1=O | 93.5% (inactive) |
| COc1ccc(Nc2nc(N/N=C/c3ccc(O)cc3)nc(Nc3ccc([N+](=O)[O-])cc3)n2)cc1 | 101% (inactive) |
| O=c1c(-c2nc3ccccc3[nH]2)cc2ccccc2n1Cc1cn(Cc2ccc(F)cc2)nn1 | 21.8% (inactive) |
| COc1cc(CNC(=O)Cc2ccccc2)ccc1OCc1cn(-c2ccc(F)cc2)nn1 | 103% (inactive) |
| O=C(O)CCCN1C(=O)C2C3CCC(C3)C2C1=O (stereo not given) | 104% (inactive) |
| O=C(c1nc2ccccc2[nH]1)C1C(c2ccc([N+](=O)[O-])cc2)C2CC3CCCCC3N2[C@@]12C(=O)Nc1cc(Cl)ccc12 (stereo not given in full) | 27.5% (inactive) |
| O=C(Cn1cc(COc2ncnc3c2cnn3-c2ccccc2)nn1)Nc1ccccn1 | 90.8% (inactive) |
| O=C(c1ccccc1)N(C(=S)NCCc1ccc(Cl)cc1)c1ccccc1 | 104% (inactive) |
